Common to all, as to parameters: species or system human, MV4-11 + K-562 + COLO205 + SK-N-BE2 + OVCAR-8
Experiment [1] concerns MAP2K5. The following applies: read-out: apparent Kd, compound concentrations: 100 nM and 1000 nM (sheet 'Samples'), n = 1.
Experiment [2] deals with CDK17. The following applies: read-out: apparent Kd, compound concentrations: 100 nM and 1000 nM (sheet 'Samples'), n = 1.
For experiment [3], the system named is MAPK9. The following applies: read-out: apparent Kd, n = 1.
The subject of experiment [4] is BMPR1B. Particulars: read-out: apparent Kd, compound concentrations: 100 nM and 1000 nM (sheet 'Samples'), n = 1.
Experiment [5] deals with CDK16. The following applies: read-out: apparent Kd, n = 1.
In experiment [6] the test system is CDKL5. The following applies: read-out: apparent Kd, n = 1.
For experiment [7], the system named is EPHB6. The following applies: read-out: apparent Kd, n = 1.
For experiment [8], the system named is FLT4. The following applies: read-out: apparent Kd, compound concentrations: 100 nM and 1000 nM (sheet 'Samples'), n = 1.
The test system of experiment [9] is PLK4. Particulars: read-out: apparent Kd, n = 1.
The test system of experiment [10] is PRKD2. Particulars: read-out: apparent Kd, n = 1.
For experiment [11], the system named is AKT1. The following applies: read-out: apparent Kd, n = 1.
In experiment [12] the test system is JAK2. Particulars: read-out: apparent Kd, n = 1.
The test system of experiment [13] is RIOK2. Particulars: read-out: apparent Kd, n = 1.
In experiment [14] the test system is T1, DJA1.
T1 construct: gene DNAJA1
Particulars: read-out: apparent Kd, compound concentrations: 100 nM and 1000 nM (sheet 'Samples'), n = 1.

The subject of experiment [15] is AURKB. Particulars: read-out: apparent Kd, compound concentrations: 100 nM and 1000 nM (sheet 'Samples'), n = 1.
Experiment [16] relates to DDR2. Particulars: read-out: apparent Kd; compound concentrations: 100 nM and 1000 nM (sheet 'Samples'), CATDS: 5.9738771402131699E-2; n = 1.
Experiment [17] has as its system ACAD8. The following applies: read-out: apparent Kd; compound concentrations: 100 nM and 1000 nM (sheet 'Samples'), CATDS: 3.9352617982793499E-2; n = 1.
Experiment [18] has as its system FN3KRP. The following applies: read-out: apparent Kd; compound concentrations: 100 nM and 1000 nM (sheet 'Samples'), CATDS: 0.34838904093032003; n = 1.
Setting [19] is: compound concentrations:100 nM and 1000 nM (sheet 'Samples').

The structures appear in SMILES notation. Where two headings read alike, the source gives them in different places.

As for `CN1CCN(Cc2ccc(-c3ccc4c(Nc5ccc(Oc6ccccn6)cc5)ccnc4c3)o2)CC1` [GW567140X], in [1] (CATDS: 0.16913978514831801), the potency estimated from few doses was 58.2 nM.
For `O=S(=O)(CCOCc1ccc(-c2ccc3ncnc(Nc4ccc(OCc5cccc(F)c5)c(Cl)c4)c3c2)o1)c1ccccc1` [GW615311X], the potency estimated from few doses in experiment [2] (CATDS: 2.3617209164995101E-2) is 2010 nM; in experiment [3] (compound concentrations: 100 nM and 1000 nM (sheet 'Samples'), CATDS: 2.2235644452826799E-2), 2360 nM.
Regarding `CC(=O)N1CCN(c2ccc(Nc3nccc(-c4sc(C(C)C)nc4-c4cccc(NS(=O)(=O)c5ccccc5)c4)n3)cn2)CC1` [GSK1645872A], the potency estimated from few doses is 615 nM in experiment [4] (CATDS: 3.2416583266463302E-2); 431 nM in experiment [5] (compound concentrations: 100 nM and 1000 nM (sheet 'Samples'), CATDS: 3.8372919727344801E-2); 620 nM in [2] (CATDS: 3.2303603060191699E-2); 1680 nM in experiment [6] (compound concentrations: 100 nM and 1000 nM (sheet 'Samples'), CATDS: 2.2966868813045101E-2); 1230 nM in experiment [7] (compound concentrations: 100 nM and 1000 nM (sheet 'Samples'), CATDS: 2.50190585057842E-2); 1410 nM in [8] (CATDS: 2.4036705391895501E-2). Besides, the potency estimated from few doses in [9] (compound concentrations: 100 nM and 1000 nM (sheet 'Samples'), CATDS: 4.4195990908193997E-2) was 331 nM; in experiment [10] (compound concentrations: 100 nM and 1000 nM (sheet 'Samples'), CATDS: 6.4833229163543699E-2), 179 nM.
For `Nc1nc(N)c2nc(-c3ccccc3)[nH]c2n1` [SKF-12778], the potency estimated from few doses in experiment [11] (setting [19]) is 1480 nM; in [12] (setting [19]), 66.2 nM; in [3] (setting [19]), 2000 nM; in experiment [13] (setting [19]), 1620 nM.
For `CC(C)c1nc(-c2cccc(NS(=O)(=O)c3c(F)cccc3F)c2F)c(-c2ccnc(Nc3ccc(N4CCOCC4)nc3)n2)s1` [GSK2008607A], the potency estimated from few doses in experiment [5] (compound concentrations: 100 nM and 1000 nM (sheet 'Samples'), CATDS: 3.1735932444665597E-2) is 424 nM; in experiment [2] (CATDS: 2.730533885315E-2), 587 nM; in experiment [6] (compound concentrations: 100 nM and 1000 nM (sheet 'Samples'), CATDS: 1.9051705210026099E-2), 1650 nM; in experiment [7] (compound concentrations: 100 nM and 1000 nM (sheet 'Samples'), CATDS: 2.9714339770291101E-2) it was 487 nM; in experiment [8] (CATDS: 2.2429602546286599E-2), 967 nM; in experiment [9] (compound concentrations: 100 nM and 1000 nM (sheet 'Samples'), CATDS: 0.15679756420664201) it was 38.7 nM. The potency estimated from few doses in experiment [10] (compound concentrations: 100 nM and 1000 nM (sheet 'Samples'), CATDS: 3.65380455917537E-2) is 323 nM.
Turning to `CC(C)c1nc(-c2ccc(F)c(NS(=O)(=O)c3c(F)cccc3F)c2)c(-c2ccnc(Nc3ccc(N4CCOCC4)nc3)n2)s1` [GSK1804250A], the potency estimated from few doses in experiment [5] (setting [19]) is 1890 nM; in [6] (setting [19]) it was 984 nM; in experiment [7] (setting [19]), 738 nM; in experiment [9] (setting [19]) it was 403 nM; in experiment [10] (setting [19]) it was 232 nM.
For `Cn1cc(-c2ccc3c(c2)CCN3C(=O)Cc2cc(F)cc(C(F)(F)F)c2)c2c(N)ncnc21` [GSK2635225A], in experiment [14] (CATDS: 0.15894194998460401), the potency estimated from few doses is 902 nM.
On to `CC(=O)N1CCN(c2ccc(Nc3nccc(-c4sc(C(C)C)nc4-c4cccc(NS(=O)(=O)c5cccc(Cl)c5)c4)n3)cn2)CC1` [GSK1660437A], for which the potency estimated from few doses was 1070 nM in experiment [5] (compound concentrations: 100 nM and 1000 nM (sheet 'Samples'), CATDS: 4.5005275972449597E-2); 643 nM in [2] (CATDS: 5.6429200744427303E-2); 1690 nM in experiment [14] (CATDS: 3.8253703176693299E-2); 114 nM in [9] (compound concentrations: 100 nM and 1000 nM (sheet 'Samples'), CATDS: 0.17154832295699199); 680 nM in experiment [10] (compound concentrations: 100 nM and 1000 nM (sheet 'Samples'), CATDS: 5.4931765235902902E-2).
As for `NS(=O)(=O)CCc1cccc(Nc2nccc(-c3c(-c4cccc(NC(=O)c5c(F)cccc5F)c4)nn4ccccc34)n2)c1` [GSK336735A], the potency estimated from few doses in experiment [15] (CATDS: 5.6735057475689701E-2) is 1260 nM.
Take `Nc1ncc(-c2cn[nH]c2)c2scc(-c3ccc4c(c3)CCN4C(=O)Cc3ccccc3)c12` [GSK2593067A]: the potency estimated from few doses in experiment [15] (CATDS: 6.5904790346866707E-2) was 1230 nM; in [14] (CATDS: 0.221714333862437) it was 118 nM; in [7] (compound concentrations: 100 nM and 1000 nM (sheet 'Samples'), CATDS: 9.2316879629761303E-2), 522 nM.
As to `CN1CCN(c2ccc(Nc3nc(N)c(C(=O)c4ccc5c(c4)OCCO5)s3)cc2)CC1` [RO0505124-000], the potency estimated from few doses in experiment [12] (compound concentrations: 100 nM and 1000 nM (sheet 'Samples'), CATDS: 0.61009142123011895) is 50.1 nM.
Regarding `c1ccc(Oc2ccc(Nc3ccnc4cc(-c5ccc(CN6CCCCC6)o5)ccc34)cc2)nc1` [GW567143X], the potency estimated from few doses was 1180 nM in experiment [15] (CATDS: 3.8957530355760599E-2); 1830 nM in [7] (compound concentrations: 100 nM and 1000 nM (sheet 'Samples'), CATDS: 3.4972740863409998E-2); 108 nM in [1] (CATDS: 0.10658346724576).
As for `COc1cccc(-n2cnc3c(N/N=C/c4ccncc4)ncnc32)c1` [GW813360X], the potency estimated from few doses in [1] (CATDS: 0.129253463235972) is 2170 nM.
On to `N#Cc1cnc2cc(-c3cnc(CNCCN4CCOCC4)s3)ccc2c1Nc1ccc(Oc2ccccc2)cc1` [GW664114X], for which the potency estimated from few doses in experiment [1] (CATDS: 9.4704147517168505E-2) was 230 nM.
Regarding `CC(C)c1nc(-c2cccc(NS(=O)(=O)c3c(F)cccc3F)c2)c(-c2ccnc(Nc3ccc(N4CCOCC4)nc3)n2)s1.Cl` [GSK1723980B], the potency estimated from few doses in [5] (compound concentrations: 100 nM and 1000 nM (sheet 'Samples'), CATDS: 2.4648897890500801E-2) is 294 nM; in [2] (CATDS: 1.84448623420372E-2), 647 nM; in [6] (compound concentrations: 100 nM and 1000 nM (sheet 'Samples'), CATDS: 1.7066760873740601E-2) it was 848 nM; in experiment [7] (compound concentrations: 100 nM and 1000 nM (sheet 'Samples'), CATDS: 2.4657232775903402E-2), 294 nM; in experiment [8] (CATDS: 3.28978835638193E-2), 161 nM; in experiment [9] (compound concentrations: 100 nM and 1000 nM (sheet 'Samples'), CATDS: 6.4259568423255198E-2), 54.8 nM. The potency estimated from few doses in [10] (compound concentrations: 100 nM and 1000 nM (sheet 'Samples'), CATDS: 3.4388885610582398E-2) is 149 nM.
As for `CN1CCN(Cc2ccc(NC(=O)Nc3ccc(N(C)c4ccnc(Nc5ccc(CS(C)(=O)=O)cc5)n4)cc3)cc2)CC1.Cl` [GW827654A], the values for the potency estimated from few doses in experiment [15] (CATDS: 4.55704320916199E-2), in experiment [16] and in experiment [8] (CATDS: 0.106760971330705) were 700 nM, 348 nM and 109 nM, respectively.
In the case of `Clc1ccc(-c2nn3ncccc3c2-c2ccnc(Nc3ccccc3)n2)cc1` [GW829055X], the potency estimated from few doses in [17] was 1220 nM; in experiment [11] (compound concentrations: 100 nM and 1000 nM (sheet 'Samples'), CATDS: 3.4502228955022099E-2), 1670 nM; in experiment [4] (CATDS: 9.3434375492385105E-2) it was 264 nM; in experiment [2] (CATDS: 3.0637739748937999E-2), 2340 nM; in [14] (CATDS: 4.1892877755586803E-2), 1060 nM; in experiment [13] (compound concentrations: 100 nM and 1000 nM (sheet 'Samples'), CATDS: 3.5482707178261498E-2) it was 1560 nM.
On to `Cc1ccc(C(=O)NC2CC2)cc1-c1ccc2[nH]ncc2c1` [GW820759X], for which the potency estimated from few doses in experiment [18] is 1060 nM.
